PubChem BioAssay (Tox21)
Records with an inconclusive call do not appear. Active and inactive are the calls of the source. Calls come from the whole dose curve; as a rule, active = well fitted activation curve with a large enough effect in the signal ratio in the repeat runs (not every such curve was filed as active); inconclusive = weak or mixed curves, or effect the other way; inactive = no such curve, though single readings can be large or run the other way; the % refers to the signal ratio.

Target: Peroxisome proliferator-activated receptor gamma (Homo sapiens) (UniProt P37231)
Experiment: qHTS assay to identify small molecule agonists of the peroxisome proliferator-activated receptor gamma (PPARg) signaling pathway (AID 743094)
Conditions: HEK293H PPARg-UAS-bla, beta-lactamase FRET ratio, 17 h; series mostly up to 57 µM
Description: U.S. Tox21 Program National Center for Advancing Translational Sciences [NCATS] NIH Chemical Genomics Center [NCGC] U.S. Environmental Protection Agency [EPA] National Institutes of Environmental Health Sciences [NIEHS] National Toxicology Program [NTP] U.S. Food and Drug Administration [FDA] Tox21 Assay Overview: The peroxisome proliferator-activated receptors (PPARs) are lipid-activated transcription factors of the nuclear receptor superfamily with three distinct subtypes namely PPAR alpha, PPAR delta (also called PPAR beta) and PPAR gamma (PPARg). All these subtypes heterodimerize with Retinoid X receptor (RXR) and these heterodimers regulate transcription of various genes. PPAR-gamma receptor (glitazone receptor) is involved in the regulation of glucose and lipid metabolism. To identify the compounds that activate PPAR-gamma signaling, GeneBLAzer PPAR gamma UAS-bla HEK293H cell line (Invitrogen, Carlsbad, CA, USA) containing a beta-lactamase reporter gene under control of the control of an upstream activator sequence (UAS) stably integrated into HEK293H cells was used to screen Tox21 compound library.
Tox21 Assay Protocol Summary: PPARg-bla cells were dispensed at 3000 cells/6uL/well in 1536-well black wall/clear bottom plates using a Multidrop Combi (Thermo Fisher Scientific, Waltham, MA) dispenser. After the assay plates were incubated at 37C and 5% CO2 for 5 h, 23 nL of compounds dissolved in DMSO, positive controls or DMSO only was transferred to the assay plate by a Pintool station (Kalypsys, San Diego, CA). The assay plates were incubated at 37C for 17 h. After 1 uL of LiveBLAzerTM B/G FRET substrate was added using a Bioraptr Flying Reagent Dispenser (FRD) workstation (Beckman Coulter, Indianapolis, IN, USA), the plates were incubated at room temperature for 1 h, and fluorescence intensity was measured by an Envision plate reader (PerkinElmer, Shelton, CT).

Peroxisome proliferator-activated receptor gamma (Homo sapiens), sequence (P37231 whole entry, looked up): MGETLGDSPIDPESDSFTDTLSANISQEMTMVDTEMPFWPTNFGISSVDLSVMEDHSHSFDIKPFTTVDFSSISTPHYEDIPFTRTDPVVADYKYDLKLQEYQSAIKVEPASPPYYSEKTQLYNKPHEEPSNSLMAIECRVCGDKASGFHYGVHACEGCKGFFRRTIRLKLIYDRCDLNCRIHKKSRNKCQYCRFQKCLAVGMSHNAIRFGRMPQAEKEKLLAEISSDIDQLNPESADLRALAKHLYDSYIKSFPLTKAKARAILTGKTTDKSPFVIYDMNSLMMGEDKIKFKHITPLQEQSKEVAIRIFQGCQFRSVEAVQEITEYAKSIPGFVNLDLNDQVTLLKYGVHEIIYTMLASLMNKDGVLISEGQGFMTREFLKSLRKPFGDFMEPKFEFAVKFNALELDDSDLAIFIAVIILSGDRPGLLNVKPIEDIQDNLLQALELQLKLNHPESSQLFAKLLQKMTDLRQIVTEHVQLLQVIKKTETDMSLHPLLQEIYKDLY

Compound | outcome
O=C1OC(c2ccc(O)c(S(=O)(=O)O)c2)(c2ccc(O)c(S(=O)(=O)O)c2)c2c(Br)c(Br)c(Br)c(Br)c21 | inactive
CCCSP(=S)(OCC)Oc1ccc(Cl)cc1Cl (stereo not given) | inactive
CCOC(=O)NC(=S)Nc1ccccc1NC(=S)NC(=O)OCC | inactive
ClC(Cl)Br | inactive
CNNC | inactive
CCCCOC(=O)[C@@H](C)Oc1ccc(Oc2ccc(C#N)cc2F)cc1 | inactive
CNC(=O)N(C)c1nc2ccccc2s1 | inactive
CCC(=O)c1ccccc1 | inactive
O=C(NCO)NCO | inactive
CC(C)(C)OC(=O)c1ncn2c1[C@@H]1CCCN1C(=O)c1c(Br)cccc1-2 | inactive
CCOP(=S)(OCC)Oc1nc(Cl)n(C(C)C)n1 | inactive
O=[N+]([O-])c1cccc2cccnc12 | inactive
CCOP(=S)(OCC)SCSc1ccc(Cl)cc1 | inactive
C[N+](C)=CCl | inactive
CCc1cc2c(s1)-n1c(C)nnc1CN=C2c1ccccc1Cl | inactive
c1cc2c(c(N3CCNCC3)c1)OCCO2 | inactive
CC(Cl)(Cl)[N+](=O)[O-] | inactive
CCC1(c2ccccc2)C(=O)NC(=O)NC1=O | inactive
CCCCc1c(C)nc(NCC)[nH]c1=O | inactive
CCN(CC)C(=O)[C@@H]1C=C2c3cccc4[nH]cc(c34)C[C@H]2N(C)C1 | inactive

Compound | outcome
CNC(=O)Oc1c(C(C)(C)C)cc(C)cc1C(C)(C)C | inactive
Oc1c(Cl)cccc1Cl | inactive
Nc1cnn(-c2ccccc2)c(=O)c1Cl | inactive
COC(=O)c1c(C(F)F)nc(C(F)(F)F)c(C2=NCCS2)c1CC(C)C | inactive
COP(N)(=S)Oc1ccccc1C(=O)OC(C)C (stereo not given) | inactive
COc1cc(OC)nc(Oc2cccc(Oc3nc(OC)cc(OC)n3)c2C(=O)O)n1 | inactive
O=C1c2ccccc2C(=O)c2ccccc21 | inactive
COC(=O)c1ccccc1S(=O)(=O)NC(=O)Nc1nc(C)cc(C)n1 | inactive
CCOC(=O)/C=C(C)/C=C/C[C@@H](C)CCCC(C)C | inactive
CCCCOC(=O)c1ccccc1N | inactive
CCC(C)n1c(=O)[nH]c(C)c(Br)c1=O (stereo not given) | inactive
CC(COc1ccc(Oc2ccccc2)cc1)Oc1ccccn1 (stereo not given) | inactive
O=C(O)c1ccc2[nH]cc(CCCCN3CC=C(c4ccccc4)CC3)c2c1 | inactive
O=C(O)c1cccc(Cl)c1 | inactive
CCCCOC(=O)c1ccccc1C(=O)O | inactive
NC(=O)c1cc([N+](=O)[O-])cc([N+](=O)[O-])c1 | inactive
ClC(Cl)C(Cl)Cl | inactive
CN1CCN(C(=O)O[C@H]2c3nccnc3C(=O)N2c2ccc(Cl)cn2)CC1 | inactive
CCC(Cl)[N+](=O)[O-] (stereo not given) | inactive
CCN(CC)CCOC(=O)C(C)(c1ccccc1)c1ccccc1 | inactive
